Article PMC5540273 (PLoS ONE, 2017)

Assays:
Conditions in all cases: concentration: 1 μM, replicates: in singlicate; n = 1
BMX = system: BMX
BRAF = system: BRAF
BRK = system: T1, BRK
T1 construct: gene PTK6

BRSK1 = system: BRSK1
BRSK2 = system: BRSK2
BTK = system: BTK
BUB1 = system: BUB1
CAMK1B = system: CAMK1B
CAMK1D = system: CAMK1D
CAMK1G = system: CAMK1G
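Note: KINOMEscan kinase panel screen.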

Row | Compound | %Inh (BMX) | %Inh (BRAF) | %Inh (BRK) | %Inh (BRSK1) | %Inh (BRSK2) | %Inh (BTK) | %Inh (BUB1) | %Inh (CAMK1B) | %Inh (CAMK1D) | %Inh (CAMK1G)
1 | CCNC(=O)/C=C/c1n[nH]c2cc(Sc3ccccc3C(=O)NC)ccc12 | 18% | 11% | 15% | 38% | 24% | 0% | 48% | 9% | 22% | 20%
2 | Cc1ccc(C)c(NC(=O)Nc2ccc(C)c(-c3ccc(C(=O)Nc4ccncc4)cc3)c2)c1 [GSK1398473] | 0% | 62% | 25% | 0% | 0% | 0% | 4% | 27% | 13% | 0%
3 | COc1cccc(NC(=O)NCCNc2ccnc(Nc3ccc(F)cc3)n2)c1 [GSK1379879] | 4% | 0% | 30% | 0% | 0% | 0% | 58% | 0% | 8% | 0%
4 | CSc1ccc(NC2=C(c3ccc(Cl)cc3)C(=O)NC2=O)cc1 [SB-317658] | 11% | 0% | 1% | 0% | 0% | 0% | 0% | 61% | 13% | 0%
5 | Cc1cc(-c2ccnc(Nc3cccc(C#N)c3)n2)cc(C)c1O [GSK1440913] | 25% | 4% | 25% | 2% | 0% | 14% | 52% | 24% | 8% | 22%
6 | Cc1cccc(Nc2nc(NCCN)ncc2C(N)=O)c1 [GSK1292139] | 0% | 3% | 0% | 10% | 0% | 0% | 66% | 98.1% | 84% | 23%
7 | Nc1ncc(-c2cn[nH]c2)c2scc(-c3ccc4c(c3)CCN4C(=O)Cc3ccccc3)c12 [GSK2593067] | 31% | 0% | 96.1% | 0% | 0% | 0% | 11% | 0% | 11% | 19%
8 | Cc1nn2c(=O)cc(N3CCO[C@H](C)C3)nc2n1Cc1cccc(Cl)c1Cl [GSK2373693] | 15% | 2% | 13% | 3% | 0% | 0% | 28% | 42% | 9% | 0%
9 | O=C(Nc1n[nH]c2nc(-c3ccccc3)ccc12)C1CC1 [SB-708999] | 9% | 4% | 0% | 54% | 37% | 40% | 0% | 35% | 0% | 79%
